The test deals with PXR:RXRa (NR concentration 270 nM, RXRa partner concentration 90 nM). In words: PBM binding z-score (relative to random genomic background probes); higher = stronger binding; sequences stand for … in GC…GCGATTGACAGCGTAGAATGAAGG
In short, it runs like this: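 Probes were double-stranded and carried 34-nt variable regions with direct-repeat seeds, single-nucleotide variants, half-site ablations and random human genomic background sequences, printed on custom Agilent 4×180K protein-binding microarrays. Arrays were incubated 1 h with ligand-free nuclear receptor dimers in PBS pH 7.4, 2% milk, 0.02% Triton X-100, 1 mM DTT, 0.2 mg/mL BSA and 0.4 mg/ml salmon testes DNA. Antibodies against each partner (one per run) detected binding, and scanned fluorescence was regression-normalized. Binding z-scores use the random background probes as reference.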
The sequence TTACCATGGTGAGCTGAGGTCGTTGATCCAACTC showed a PBM binding z-score of 1.87.
For CAGCCTAGGTCAGGGCCAGTAAAGGAGGAACGTT the value was 0.328; for TCTTGTAGATCAATAGAGTTTAAGAAAGTGCGCT, 2.24; for TCGAGGAGGTTACCAATGGGGCATTCAGCTTTCT, 1.05.
For CGTCCAAGGTCAGAGATGTCAGTGAATGCCGAGT the value was 2.43; for CACACTAGGTCACGAAAGGTCAAAGTCGAATGAC, 7.26; for GATACAGGGTCAGCTAGAGGCAAGAGTATGGAAA, 2.1.
For CGAACTAGGTCACAACAGGACAGTGAAGGATGAT the value was 1.85.
Sequence ATATGTAGGTTTAGGGTCATTCAGGTTGGTTCGC displayed a PBM binding z-score of 5.07.
With CCGACTGGGGCAAGGTTAGCATAACGCACAGCCA the figure was -0.179.
In the case of CGTCCAAGGTCATCGGAGGTCAGTGAAGACAGAT, the PBM binding z-score was found to be 7.33.
For TCTCGGAGGACACGAAAGGTCAGAGTTCGACATC the value was 4.98; for CCTACTGGCCCACGAAAGGTCATTGATTCAGTGA, 5.2; for TCATATAGGTAAAGGCGAAAGTCGAACGATATGA, -0.107.
For the sequence CAAACTAGGTCAGAGAGGTCAAAGTCCGTGCGTA, the PBM binding z-score worked out at 6.24.
With TAGCCTAGGTCAGATCGGGCCAGTATCCGCTATA the figure was 0.834; with CTCGAAAGGCCGGTTGAGGTGAGTATACGGATAA, -0.133.

Source of the values: the supplement of paper PMC6555819.
